High-throughput results (PubChem)
Sampled rows, rich in hits. Any-hit rate of the full collection: about 10%.
GPT2 inhibitor: GPT2 alanine aminotransferase inhibition. Q8TD30. Recombinant GPT2, coupled pyruvate oxidase/HRP Amplex Red fluorescence. Potency, µM (top dose mostly 57.7 µM), hits mostly inhibitors. 100,000 compounds, 0.25% hits. AID 1671188; also: nearly all actives have a fitted effect of over 60% in size
Target sequence (Q8TD30 whole entry, looked up): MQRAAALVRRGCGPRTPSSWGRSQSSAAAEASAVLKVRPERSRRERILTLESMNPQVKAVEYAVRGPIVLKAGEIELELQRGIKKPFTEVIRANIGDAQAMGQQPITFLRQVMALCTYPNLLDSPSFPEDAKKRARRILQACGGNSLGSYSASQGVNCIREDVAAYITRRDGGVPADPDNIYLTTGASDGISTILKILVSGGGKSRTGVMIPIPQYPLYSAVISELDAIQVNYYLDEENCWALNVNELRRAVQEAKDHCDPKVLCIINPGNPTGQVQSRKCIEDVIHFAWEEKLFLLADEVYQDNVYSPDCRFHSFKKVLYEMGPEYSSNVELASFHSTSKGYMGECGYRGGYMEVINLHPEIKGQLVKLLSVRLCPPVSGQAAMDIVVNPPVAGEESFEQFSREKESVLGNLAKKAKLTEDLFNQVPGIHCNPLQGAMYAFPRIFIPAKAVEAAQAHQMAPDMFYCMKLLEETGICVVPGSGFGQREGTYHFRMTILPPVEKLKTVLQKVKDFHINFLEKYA
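GPT2 10ng/uL, a-KG 250uM, L-Ala 2mM, HEPES pH7.5 + 0.0001% Tween; 30 min RT. Then Amplex mix (PO/HRP/ThPP), 30 min RT dark, fluorescence. AOA 50uM used as positive control.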
NPR1 antag: antagonists of human natriuretic peptide receptor Npr1 | 76,000 compounds, 1.6% hits | Potency, µM (doses to about 46.3 µM), usual class: inhibitors | HEK293 hNpr1 GloSensor cGMP, ANP-stimulated luminescence | AID 1347048; calls by dose curve; also: nearly all actives have a fitted effect of over 60% in size
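Compound pre-incubated 30 min at room temperature on GloSensor-loaded HEK293 cells stably carrying hNpr1 and the pGS-40F cGMP biosensor. Stimulation uses hNppA at 0.1 nM final; luminescence is taken at baseline and 20 min post-agonist.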
HEK cytotox: cytotoxic compounds in HEK 293 cells | HEK 293 viability, ATP luminescence (CellTiter-Glo), 48-72 h | Potency, µM (titrated, usually from 115 µM), most hits filed as inhibitors | 94,000 compounds, 6.6% hits | AID 1345083; also: nearly all actives have a fitted effect of over 60% in size
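CellTiter-Glo luminescence (cellular ATP) was read after 48 or 72 hr of compound exposure at 37 degree Celsius. Cells were HEK 293 plated at 250 cells/well.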
Luciferase inh: Photinus pyralis luciferase inhibition; purified P. pyralis luciferase, luminescence, biochemical; Potency, µM (top dose mostly 115 µM), hits mostly inhibitors; 76,000 compounds, 2.5% hits; P08659; also: nearly all actives have a fitted effect of over 65% in size
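Purified 10nM P. pyralis luciferase with 10uM D-luciferin and 10uM ATP in 50mM Tris acetate pH 7.5, 10mM Mg acetate, 0.01% Tween-20, 0.05% BSA. qHTS titration; luminescence read by CCD imager.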
3T3 cytotox: kills NIH 3T3 cells; NIH 3T3 viability, CellTiter-Glo ATP luminescence, 48-72 h; Potency, µM (highest dose often 96.7 µM), most hits filed as inhibitors; 94,000 compounds, 4.3% hits; AID 1345082; also: nearly all actives have a fitted effect of over 55% in size
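First NIH 3T3 cells are plated at 400 cells/well; next compound is pinned in; then plates incubate 48 or 72 hr at 37 °C; finally CellTiter-Glo is added and luminescence read after 10 min.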
Each line names hits and unclear results; the compound was inactive in the other large screens; ! = repeats disagree. Unless noted, calls follow the shape of the dose curve; as a rule, active = well fitted curve in the direction sought with a large enough effect; inconclusive = small, poorly fitted or top-dose-only effect, or another doubt; inactive = no such curve, though single readings can be large; an effect the other way counts as inactive or inconclusive.

Cc1ccc(Cn2c(C3CCN(C(=O)c4cc(Cl)ccc4F)CC3)n[nH]c2=O)cc1	HEK cytotox inconclusive, 3T3 cytotox inconclusive
CCc1noc(-c2cn(C3CCN(C(=O)C(C)Oc4cccc(Cl)c4)CC3)nn2)n1 (centres undefined)	3T3 cytotox inconclusive
CC(C)(C)C(=O)NCCNC(=O)c1ccc(-c2cccc(C(F)(F)F)c2)cc1	HEK cytotox 28µM, 3T3 cytotox inconclusive (no result: GPT2 inhibitor, NPR1 antag, Luciferase inh)
O=C(NC1CC1)c1ccccc1OCC1CCCN(CC2=Cc3ccccc3OC2)C1 (centres undefined)	NPR1 antag inconclusive, HEK cytotox 40µM, 3T3 cytotox inconclusive
CSc1ccc(NC(=O)C2CCN(C(=O)c3nnn4c3COC(c3ccc(C)cc3)C4)CC2)cc1 (centres undefined)	Luciferase inh inconclusive
Cc1ccsc1C(=O)N1CCCN(c2cc(-c3ccc(Cl)cc3)[nH]n2)CC1	NPR1 antag inconclusive, HEK cytotox 32µM, 3T3 cytotox inconclusive
COC(=O)CNC(=O)c1ccc2nc(-c3ccncc3)oc2c1	none (no result: NPR1 antag, Luciferase inh)
Cc1cc(CN2CCn3c(nn(-c4ccc(C(F)(F)F)cc4)c3=O)C2)no1	HEK cytotox 89µM, 3T3 cytotox inconclusive (no result: NPR1 antag, Luciferase inh)
COc1cccc(-c2ccc(CN3CCCC(NC(=O)Cc4ccc(F)cc4)C3)cc2)c1 (centres undefined)	HEK cytotox 32µM, 3T3 cytotox inconclusive (no result: GPT2 inhibitor, NPR1 antag, Luciferase inh)
O=C(Nc1ccc(F)cc1)N1C[C@@H]2OCC(=O)N(Cc3ccc(OC(F)(F)F)cc3)[C@@H]2C1	Luciferase inh inconclusive, 3T3 cytotox inconclusive
CC(C)CCN1CCCC2(C1)C(=NC1CCCCC1)NC(=O)N2c1cccnc1 (centres undefined)	HEK cytotox inconclusive, 3T3 cytotox inconclusive (no result: NPR1 antag, Luciferase inh)
Cc1ccc(-c2nc(C(=O)NCc3ccco3)no2)cc1	Luciferase inh 16µM
CCOc1ccc(CN2CCOc3ccc(C(=O)NCc4ccccc4F)cc3C2)cc1	NPR1 antag inconclusive, HEK cytotox 40µM, 3T3 cytotox inconclusive
C=CCOC(=O)Nc1nc2c(s1)C[C@@H]1[C@](C)(CO)[C@H](O)CC[C@@]1(C)[C@@H]2CC(=O)N1CCCCC1	none
COc1ccc(-c2ccc3c(c2)C(=O)N2CC[C@H](NC(=O)c4cccs4)[C@H]2C(=O)N3)cc1	Luciferase inh 25µM
CC1=NS(=O)(=O)N(Cc2ccccc2)C=C1C(=O)OCc1noc(C2CCCC2)n1	HEK cytotox inconclusive, 3T3 cytotox inconclusive
O=C(C1CCCN([S+](=O)([O-])c2cccc(C(F)(F)F)c2)C1)N1CCC(c2ccccc2)CC1 (centres undefined)	HEK cytotox inconclusive, 3T3 cytotox inconclusive (no result: NPR1 antag, Luciferase inh)
C#CCNC(=O)c1ccc2nnc(C3CCOCC3)n2c1	none (no result: GPT2 inhibitor, NPR1 antag, Luciferase inh)
COCC1CN(C2CCC2)CC12CCN(C(=O)c1ccc(OC)cc1C)CC2 (centres undefined)	HEK cytotox inconclusive
O=C(c1ccc(Cl)cc1)N1CC2(CCN(Cc3ccccn3)C2)Cc2ccccc21 (centres undefined)	HEK cytotox inconclusive, 3T3 cytotox inconclusive (no result: NPR1 antag, Luciferase inh)
O=[S+]([O-])(c1ccccc1)N1CCN(Cc2ccccc2-c2cccnc2)CC1	HEK cytotox 35µM, 3T3 cytotox inconclusive (no result: NPR1 antag, Luciferase inh)
O=C(NCc1ccc(F)cc1)c1ccc2oc(-c3ccnc(Cl)c3)nc2c1	none (no result: NPR1 antag, Luciferase inh)
COc1ccc(NC(=O)C2(C)CCCCC(=O)N2)cc1 (centres undefined)	none
CC(c1cccs1)N(C)C(=O)c1cccc(Cl)c1 (centres undefined)	HEK cytotox 100µM
COc1ccc(C(=O)N[C@H]2C[C@@H](c3nc(-c4ccccc4)no3)N(C)C2)cc1	HEK cytotox inconclusive, 3T3 cytotox inconclusive
Cc1ccc(-c2cccc(CN3CCCC(N[S+](=O)([O-])c4ccccc4)C3)c2)cc1Cl (centres undefined)	none (no result: NPR1 antag, Luciferase inh)
O=C([C@H]1O[C@H](CCN2CCOCC2)CC[C@@H]1O)N1CCN(c2ccccc2)CC1	none
CCc1[nH]c2c(CNC(=O)c3n[nH]c4c3CCC4)cc(C)cc2c1C	HEK cytotox 35µM, 3T3 cytotox 35µM
Cc1cc(C)n(CC(=O)N2CCCCC2C(=O)Nc2ccc(-n3nc(C)cc3C)cc2)n1 (centres undefined)	none
COc1ccc(C(=O)Nc2ccc(-c3noc([C@@H]4CCCN4Cc4ccncc4)n3)cn2)cc1	NPR1 antag 13µM, HEK cytotox inconclusive, Luciferase inh inconclusive, 3T3 cytotox inconclusive
COc1ccccc1-c1cccc(C(=O)N2CCN(C(=O)c3ccccc3F)CC2)c1	HEK cytotox 89.1µM (no result: NPR1 antag, Luciferase inh)
Cc1ccc([S+](=O)([O-])N2CCCC(C(=O)N3CCC(c4nc5ccncc5[nH]4)C3)C2)cc1 (centres undefined)	none (no result: NPR1 antag, Luciferase inh)
CCC1(N2CCN(S(=O)(=O)c3ccc(F)c(C)c3)CC2)CCN(C(=O)NC)C1 (centres undefined)	3T3 cytotox inconclusive
N#Cc1ccc(C(=O)NC2CCN(c3cc(-c4ccc(Cl)cc4)[nH]n3)C2)cc1 (centres undefined)	GPT2 inhibitor inconclusive, NPR1 antag inconclusive, HEK cytotox 44.7µM, 3T3 cytotox inconclusive
COc1ccccc1-c1cccc(C(=O)N2CCN(C(=O)c3ccc(F)cc3)CC2)c1	HEK cytotox inconclusive, 3T3 cytotox inconclusive (no result: NPR1 antag, Luciferase inh)
CCCCCN(CCC(=O)NCCC(C)C)C(=O)c1cc(C)oc1C	GPT2 inhibitor inconclusive, HEK cytotox 28.2µM, 3T3 cytotox inconclusive
Cc1ccc(C)c(Cn2ccn3nc(-c4ccc(F)cc4)c(CO)c3c2=O)c1	NPR1 antag inconclusive, HEK cytotox 35µM, 3T3 cytotox inconclusive
O=C(NCc1ccc(F)cc1)C1CCCN(Cc2cccc(-c3ccc(F)cc3F)c2)C1 (centres undefined)	HEK cytotox inconclusive, 3T3 cytotox 45µM (no result: NPR1 antag, Luciferase inh)
Cc1ccc(CN2CC[C@H](c3nc4cc(C)ccc4o3)C2)cc1	HEK cytotox inconclusive, Luciferase inh 45µM, 3T3 cytotox inconclusive
CCc1ccc(C(=O)N2C[C@@H](CO)[C@H](c3nc(CCOC)no3)C2)cc1	none
CN(Cc1ccc(N2CCCCC2)cc1)C(=O)CCC[C@H]1NC[C@@H]2C[C@H]1CN(Cc1ccccc1)C2	HEK cytotox inconclusive, 3T3 cytotox 18µM
CC(C)c1ccccc1NC(=O)Cn1ccn2nc3c(c2c1=O)CCCCC3	HEK cytotox 40µM, 3T3 cytotox inconclusive
CC1=C(C(=O)OC(C)C)C(c2ccc([N+](=O)[O-])cc2)N2C(CC(=O)N3CCCC3)=CSC2=N1 (centres undefined)	NPR1 antag inconclusive, HEK cytotox inconclusive
COc1ccc(CC(=O)NC2CCCN(Cc3ccc(-c4cccc(OC)c4)cc3)C2)cc1 (centres undefined)	HEK cytotox 25µM, 3T3 cytotox 35µM (no result: GPT2 inhibitor, NPR1 antag, Luciferase inh)
